Measurements from publication PMC7862700, “An all-to-all approach to the identification of sequence-specific readers for epigenetic DNA modifications on cytosine”.

How the values were obtained:
Test in all cases: DAPPL (digital affinity profiling via proximity ligation, sequencing); 10 mM Tris-HCl pH 7.5, 50 mM NaCl, 1 mM DTT, 4% glycerol, room temperature, 30 min; GST-TFs on glutathione beads, 16-mer random dsDNA library, 0.1% formaldehyde crosslink after washing; high values mean tight binding
Conditions in all cases: protein: recombinant; tags: N-terminal GST; dsDNA, one strand shown
ERF = biological target: T1, ERF (Homo sapiens, UniProt P50548 1-548)
T1 sequence: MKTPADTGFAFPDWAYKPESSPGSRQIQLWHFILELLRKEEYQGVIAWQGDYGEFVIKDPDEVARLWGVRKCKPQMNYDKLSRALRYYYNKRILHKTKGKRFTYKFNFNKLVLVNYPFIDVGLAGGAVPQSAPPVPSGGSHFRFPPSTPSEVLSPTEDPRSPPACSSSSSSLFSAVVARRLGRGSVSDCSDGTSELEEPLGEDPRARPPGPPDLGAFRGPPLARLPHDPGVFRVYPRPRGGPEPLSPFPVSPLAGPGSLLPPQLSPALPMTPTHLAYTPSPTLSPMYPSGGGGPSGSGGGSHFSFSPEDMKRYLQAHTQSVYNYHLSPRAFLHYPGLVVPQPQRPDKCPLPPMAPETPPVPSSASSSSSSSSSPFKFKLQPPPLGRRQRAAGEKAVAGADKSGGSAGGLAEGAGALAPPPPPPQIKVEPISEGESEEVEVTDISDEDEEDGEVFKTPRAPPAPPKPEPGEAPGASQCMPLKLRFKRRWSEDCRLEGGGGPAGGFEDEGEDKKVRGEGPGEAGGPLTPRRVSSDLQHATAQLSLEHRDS
Summary of the method: (§1)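 Pools were built from human transcription factors expressed in yeast as GST fusions, captured on glutathione beads and DNA-barcoded, along with a tag-only sample. Incubation with 200 nmole of a 16-mer random double-stranded DNA library lasted 30 min at room temperature in Tris/NaCl/DTT/glycerol buffer, and was followed by washing, 0.1% formaldehyde crosslinking, proximity ligation, PCR amplification and Illumina NextSeq500 sequencing. Binding signal is the quotient of each hexamer's read frequency for a factor and its frequency for the tag-only sample.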

ETV3L = biological target: T2, ETV3L (Homo sapiens, UniProt Q6ZN32 1-361)
T2 sequence: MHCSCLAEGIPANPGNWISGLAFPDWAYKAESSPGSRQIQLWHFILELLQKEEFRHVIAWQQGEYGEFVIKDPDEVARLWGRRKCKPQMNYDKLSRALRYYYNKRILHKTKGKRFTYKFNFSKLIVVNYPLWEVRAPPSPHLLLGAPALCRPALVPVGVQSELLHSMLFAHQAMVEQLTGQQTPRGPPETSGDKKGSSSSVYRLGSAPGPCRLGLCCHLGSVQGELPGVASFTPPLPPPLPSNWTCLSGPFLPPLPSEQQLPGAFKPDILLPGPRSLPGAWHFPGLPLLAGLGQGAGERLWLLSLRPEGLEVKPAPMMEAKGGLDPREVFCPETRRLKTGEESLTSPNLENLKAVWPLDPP
Summary of the method: as §1

ETS2 = biological target: T3, ETS2 (Homo sapiens, UniProt P15036 1-469)
T3 sequence: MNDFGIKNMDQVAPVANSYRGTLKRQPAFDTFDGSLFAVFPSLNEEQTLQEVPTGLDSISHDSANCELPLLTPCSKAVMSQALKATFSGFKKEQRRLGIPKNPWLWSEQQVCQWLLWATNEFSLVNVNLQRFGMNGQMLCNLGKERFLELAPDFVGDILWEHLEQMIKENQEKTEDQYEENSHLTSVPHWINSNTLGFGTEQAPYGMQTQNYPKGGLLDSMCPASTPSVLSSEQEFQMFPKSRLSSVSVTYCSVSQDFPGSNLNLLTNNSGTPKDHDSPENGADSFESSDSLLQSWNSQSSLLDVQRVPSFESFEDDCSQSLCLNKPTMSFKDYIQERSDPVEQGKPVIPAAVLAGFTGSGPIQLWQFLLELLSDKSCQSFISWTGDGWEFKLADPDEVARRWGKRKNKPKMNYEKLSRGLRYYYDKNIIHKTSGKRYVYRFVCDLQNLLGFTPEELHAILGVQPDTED
Summary of the method: as §1

SPDEF = biological target: T4, SPDEF (Homo sapiens, UniProt O95238 1-335)
T4 sequence: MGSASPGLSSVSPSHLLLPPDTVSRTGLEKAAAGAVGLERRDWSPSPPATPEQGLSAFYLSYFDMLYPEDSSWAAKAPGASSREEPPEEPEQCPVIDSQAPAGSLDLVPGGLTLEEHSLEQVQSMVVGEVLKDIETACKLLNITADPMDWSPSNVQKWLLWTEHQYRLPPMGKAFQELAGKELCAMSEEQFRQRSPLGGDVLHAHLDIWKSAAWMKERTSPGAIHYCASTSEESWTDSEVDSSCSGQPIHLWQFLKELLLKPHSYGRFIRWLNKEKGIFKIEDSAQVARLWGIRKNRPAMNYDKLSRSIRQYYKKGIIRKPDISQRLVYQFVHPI
Summary of the method: as §1

ETV7 = biological target: T5, ETV7 (Homo sapiens, UniProt Q9Y603 1-341)
T5 sequence: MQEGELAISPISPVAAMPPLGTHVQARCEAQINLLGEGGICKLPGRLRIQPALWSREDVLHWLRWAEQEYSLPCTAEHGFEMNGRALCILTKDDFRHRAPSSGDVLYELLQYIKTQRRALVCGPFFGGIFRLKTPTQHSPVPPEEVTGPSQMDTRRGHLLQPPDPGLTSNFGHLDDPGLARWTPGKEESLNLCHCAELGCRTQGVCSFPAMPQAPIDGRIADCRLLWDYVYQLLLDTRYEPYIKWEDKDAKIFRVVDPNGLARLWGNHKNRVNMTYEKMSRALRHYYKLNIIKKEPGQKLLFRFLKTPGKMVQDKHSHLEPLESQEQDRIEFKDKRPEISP
Summary of the method: as §1

ELF5 = biological target: T6, ELF5 (Homo sapiens, UniProt Q9UKW6-2 1-255)
T6 sequence: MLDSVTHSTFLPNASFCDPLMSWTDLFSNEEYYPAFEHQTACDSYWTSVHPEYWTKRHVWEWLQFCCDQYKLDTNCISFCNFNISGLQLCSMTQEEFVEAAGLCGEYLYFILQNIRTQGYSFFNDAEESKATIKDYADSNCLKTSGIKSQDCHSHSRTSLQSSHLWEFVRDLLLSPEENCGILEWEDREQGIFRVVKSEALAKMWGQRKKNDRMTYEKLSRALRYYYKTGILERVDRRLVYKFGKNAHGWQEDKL
Summary of the method: as §1

ETV3 = biological target: T7, ETV3 (Homo sapiens, UniProt P41162-2 1-143)
T7 sequence: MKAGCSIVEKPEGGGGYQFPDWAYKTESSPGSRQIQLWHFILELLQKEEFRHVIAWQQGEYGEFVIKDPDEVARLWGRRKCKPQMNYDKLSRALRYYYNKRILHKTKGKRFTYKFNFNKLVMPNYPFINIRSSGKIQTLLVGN
Summary of the method: as §1

ETV6 = ETV6 (Homo sapiens, UniProt P41212 1-452)
ETV6, sequence (P41212 whole entry): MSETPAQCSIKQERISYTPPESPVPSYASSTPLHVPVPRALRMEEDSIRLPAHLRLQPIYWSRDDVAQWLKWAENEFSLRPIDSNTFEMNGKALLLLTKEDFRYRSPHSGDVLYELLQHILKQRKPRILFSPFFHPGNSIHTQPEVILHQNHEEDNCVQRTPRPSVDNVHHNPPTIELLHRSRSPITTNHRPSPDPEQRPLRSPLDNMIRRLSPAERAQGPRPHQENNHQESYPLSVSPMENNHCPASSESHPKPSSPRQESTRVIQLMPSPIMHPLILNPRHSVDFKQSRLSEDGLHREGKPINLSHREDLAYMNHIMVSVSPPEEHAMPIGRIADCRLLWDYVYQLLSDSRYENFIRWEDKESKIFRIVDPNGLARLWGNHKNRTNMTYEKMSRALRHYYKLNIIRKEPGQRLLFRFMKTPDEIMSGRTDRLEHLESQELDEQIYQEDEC
Summary of the method: as §1

Sequence	binding signal (ERF)	binding signal (ETV3L)	binding signal (ETS2)	binding signal (SPDEF)	binding signal (ETV7)	binding signal (ELF5)	binding signal (ETV3)	binding signal (ETV6)
CTTTGC	1.32 fold enrichment (6-mer frequency, TF over GST control)	1.33 fold enrichment (6-mer frequency, TF over GST control)	1.34 fold enrichment (6-mer frequency, TF over GST control)	1.24 fold enrichment (6-mer frequency, TF over GST control)	1.28 fold enrichment (6-mer frequency, TF over GST control)	1.29 fold enrichment (6-mer frequency, TF over GST control)	1.37 fold enrichment (6-mer frequency, TF over GST control)	1.18 fold enrichment (6-mer frequency, TF over GST control)
AATCCC	1.44 fold enrichment (6-mer frequency, TF over GST control)	1.29 fold enrichment (6-mer frequency, TF over GST control)	1.25 fold enrichment (6-mer frequency, TF over GST control)	1.36 fold enrichment (6-mer frequency, TF over GST control)	1.23 fold enrichment (6-mer frequency, TF over GST control)	1.4 fold enrichment (6-mer frequency, TF over GST control)	1.26 fold enrichment (6-mer frequency, TF over GST control)	1.42 fold enrichment (6-mer frequency, TF over GST control)
TCCTAC	1.5 fold enrichment (6-mer frequency, TF over GST control)	1.52 fold enrichment (6-mer frequency, TF over GST control)	1.48 fold enrichment (6-mer frequency, TF over GST control)	1.43 fold enrichment (6-mer frequency, TF over GST control)	1.39 fold enrichment (6-mer frequency, TF over GST control)	1.79 fold enrichment (6-mer frequency, TF over GST control)	1.48 fold enrichment (6-mer frequency, TF over GST control)	1.47 fold enrichment (6-mer frequency, TF over GST control)
ACTACT	1.33 fold enrichment (6-mer frequency, TF over GST control)	1.37 fold enrichment (6-mer frequency, TF over GST control)	1.25 fold enrichment (6-mer frequency, TF over GST control)	1.15 fold enrichment (6-mer frequency, TF over GST control)	1.35 fold enrichment (6-mer frequency, TF over GST control)	1.34 fold enrichment (6-mer frequency, TF over GST control)	1.13 fold enrichment (6-mer frequency, TF over GST control)	1.27 fold enrichment (6-mer frequency, TF over GST control)
CACTTA	1.22 fold enrichment (6-mer frequency, TF over GST control)	1.13 fold enrichment (6-mer frequency, TF over GST control)	1.22 fold enrichment (6-mer frequency, TF over GST control)	1.34 fold enrichment (6-mer frequency, TF over GST control)	1.21 fold enrichment (6-mer frequency, TF over GST control)	1.18 fold enrichment (6-mer frequency, TF over GST control)	1.24 fold enrichment (6-mer frequency, TF over GST control)	1.23 fold enrichment (6-mer frequency, TF over GST control)
CTTCTC	1.33 fold enrichment (6-mer frequency, TF over GST control)	1.39 fold enrichment (6-mer frequency, TF over GST control)	1.32 fold enrichment (6-mer frequency, TF over GST control)	1.33 fold enrichment (6-mer frequency, TF over GST control)	1.32 fold enrichment (6-mer frequency, TF over GST control)	1.52 fold enrichment (6-mer frequency, TF over GST control)	1.31 fold enrichment (6-mer frequency, TF over GST control)	1.37 fold enrichment (6-mer frequency, TF over GST control)
CTCGTC	1.4 fold enrichment (6-mer frequency, TF over GST control)	1.24 fold enrichment (6-mer frequency, TF over GST control)	1.46 fold enrichment (6-mer frequency, TF over GST control)	1.35 fold enrichment (6-mer frequency, TF over GST control)	1.46 fold enrichment (6-mer frequency, TF over GST control)	1.32 fold enrichment (6-mer frequency, TF over GST control)	1.34 fold enrichment (6-mer frequency, TF over GST control)	1.46 fold enrichment (6-mer frequency, TF over GST control)
TAACTG	1.11 fold enrichment (6-mer frequency, TF over GST control)	1.23 fold enrichment (6-mer frequency, TF over GST control)	1.31 fold enrichment (6-mer frequency, TF over GST control)	1.2 fold enrichment (6-mer frequency, TF over GST control)	1.28 fold enrichment (6-mer frequency, TF over GST control)	1.16 fold enrichment (6-mer frequency, TF over GST control)	1.25 fold enrichment (6-mer frequency, TF over GST control)	1.26 fold enrichment (6-mer frequency, TF over GST control)
